Hits are enriched below; roughly 12% of the tested compounds scored in any of these assays.
BAZ2B block – qHTS Assay for Inhibitors of BAZ2B | actives 4.4% (n = 360,000) | Bromodomain adjacent to zinc finger domain protein 2B (Homo sapiens), Q9UIF8 | AID 504333, 2011 | AlphaScreen BAZ2B-H3K14Ac peptide displacement | Potency, µM (highest dose often 114 µM), hits mostly inhibitors; also: nearly all actives have a fitted effect of over 60% in size
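Inhibition is scored as reduced AlphaScreen emission. The BAZ2B/b-H3(5-23)K14Ac complex (50 nM each) in PBS pH 7.4, 0.01% Tween-20 meets compound (up to 110 uM) for 30 min at RT before bead addition.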
Sfp PPTase inh – qHTS Assay for Inhibitors of Bacillus subtilis Sfp phosphopantetheinyl transferase (PPTase). 4'-phosphopantetheinyl transferase ffp (Bacillus subtilis), Q9F4F7. Biochemical Sfp PPTase activity, qHTS. Potency, µM, hits mostly inhibitors. actives 3.5% (n = 310,000). AID 1490, 2009;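 also: the enzyme is Sfp with the accession as filed and its product quenches rhodamine fluorescence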
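Sfp 15 nM + cpd, 15 min RT; start w/ rhodamine-CoA 5 uM, BHQ-2-YbbR 12.5 uM (final); 50 mM Hepes pH 7.6, 10 mM MgCl2, 0.01% NP-40, 0.01% BSA; read 525/598 nm at 0 and 30 min.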
PLK1 PBD block – qHTS for Inhibitors of PLK1-PDB (polo-like kinase 1 - polo-box domain): Primary Screen; Plk1 PBD binding of FITC phosphopeptide, fluorescence polarization; Potency, µM, actives largely listed as inhibitors; actives 2.8% (n = 360,000); AID 720504, 2013; also: series mostly up to about 57 µM; nearly all actives have a fitted effect of over 65% in size
G9a block – qHTS Assay for Inhibitors of Histone Lysine Methyltransferase G9a. Histone-lysine N-methyltransferase EHMT2 (Homo sapiens), Q96KQ7. G9a H3K9 monomethylation, AlphaScreen, 2 h. Potency, µM (titrated, usually from 102 µM), actives largely listed as inhibitors. actives 8.8% (n = 350,000). AID 504332, 2011; also: nearly all actives have a fitted effect of over 75% in size
Target sequence (Q96KQ7 913-1193 limits assumed): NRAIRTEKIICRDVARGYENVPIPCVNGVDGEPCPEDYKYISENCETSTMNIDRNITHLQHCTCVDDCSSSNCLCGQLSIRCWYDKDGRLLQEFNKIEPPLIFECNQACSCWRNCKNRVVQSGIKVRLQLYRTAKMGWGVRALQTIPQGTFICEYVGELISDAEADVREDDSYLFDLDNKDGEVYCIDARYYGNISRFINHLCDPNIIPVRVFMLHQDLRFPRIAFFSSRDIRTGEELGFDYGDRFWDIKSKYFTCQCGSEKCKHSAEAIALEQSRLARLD
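G9a (20 nM) was preincubated 15 min with compound, then reacted 2 h at room temperature with 500 nM biotin-H3K9 peptide and 20 µM SAM. Monomethyl-H3K9 detected by AlphaScreen using anti-H3K9me1 antibody.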
JMJD2A Tudor inh – qHTS Assay for Inhibitors of JMJD2A-Tudor Domain. AID 504339, 2011. AlphaScreen JMJD2A-Tudor / H3K4me3 peptide binding. Lysine-specific demethylase 4A (Homo sapiens), O75164. Potency, µM (doses to about 114 µM), hits mostly inhibitors. actives 4.4% (n = 390,000); also: nearly all actives have a fitted effect of over 50% in size
HP1b chromo inh – HTS for Inhibitors of HP1-beta Chromodomain Interactions with Methylated Histone Tails; Chromobox protein homolog 1 (Homo sapiens), P83916; Potency, µM (top dose mostly 114 µM), actives largely listed as inhibitors; actives 0.56% (n = 390,000); AlphaScreen HP1-beta / biotin-H3K9me3 peptide binding; also: nearly all actives have a fitted effect of over 70% in size
Target sequence (P83916 whole entry, looked up): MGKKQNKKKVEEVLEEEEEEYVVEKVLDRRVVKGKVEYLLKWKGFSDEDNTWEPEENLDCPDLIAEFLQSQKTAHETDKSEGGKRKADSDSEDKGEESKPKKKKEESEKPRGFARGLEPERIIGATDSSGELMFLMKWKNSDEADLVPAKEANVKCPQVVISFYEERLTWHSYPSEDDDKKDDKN
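AlphaScreen: HP1-beta (50 nM) preformed 30 min with biotin-H3(1-18)K9me3 peptide (50 nM) in PBS pH 7.4, 0.01% Tween-20. Compound added for 30 min at RT, then streptavidin donor/nickel chelate acceptor beads (10 ug/mL) for 30 min.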
Hits are given with their value; – = inactive; ? = inconclusive; · = no result given; [ ] = dose if it differs, or a comment. Calls follow the shape of the dose curve; as a rule, active = well fitted curve in the direction sought with a large enough effect; inconclusive = small, poorly fitted or top-dose-only effect, or another doubt; inactive = no such curve, though single readings can be large; an effect the other way counts as inactive or inconclusive.

SMILES	BAZ2B block	Sfp PPTase inh	PLK1 PBD block	G9a block	JMJD2A Tudor inh	HP1b chromo inh
COc1ccc(Cn2c(O)cc(=O)[nH]c2=O)cc1	–	45µM	?	10µM	–	–
Cc1onc(C(=O)Nc2ccccc2C(F)(F)F)c1[N+](=O)[O-]	–	–	–	·	–	–
CCOC(=O)c1c(-c2ccc(-c3ccccc3)cc2)csc1NC(=O)C1C2CCC(O2)C1C(=O)O (stereo unspecified)	?	50.1µM	10.6µM	·	–	?
O=C(CNC(=S)N(CCCN1CCOCC1)Cc1cccs1)NCc1ccccc1Cl	–	–	–	71µM	–	–
Cc1ccc(S(=O)(=O)Cn2nnnc2C(c2ccccn2)N2CCN(c3ccccc3)CC2)cc1 (stereo unspecified)	?	–	–	35µM	–	–
O=C(NC1CCCC1)C(c1ccccn1)N(C(=O)c1csnn1)c1ccccc1F (stereo unspecified)	–	–	–	–	–	–
CCOC(=O)c1cc(-c2ccc(C)cc2)n(CCC(=O)NCc2ccccc2)c1C	–	·	·	–	–	–
CC(C)CC(=O)c1c[nH]c(C(=O)NCc2cccs2)c1	–	–	–	0.22µM	–	–
CSc1nc2sc3c(c2c(=O)n1-c1ccc(C)cc1)CCCC3	–	·	·	–	–	–
Cc1ccc[n+](CC(=O)c2ccc(Br)cc2)c1	–	–	–	–	–	–
COc1ccccc1N1C(=O)C2ON(c3ccccc3)C(c3ccc(N(C)C)cc3)C2C1=O (stereo unspecified)	35µM	45µM	·	8.9µM	·	·
CCN(C[C@H]1N[C@@](Cc2ccccc2)(C(=O)OC)[C@H]2C(=O)N(C)C(=O)[C@@H]12)C(=O)Nc1ccccc1	·	·	–	·	–	–
CCn1c(SCCN2CCCCC2)nc2c1c(=O)n(C)c(=O)n2C	·	·	?	·	–	71µM
COc1ccc(C2CC(=O)N3CN(C4CCCCC4)CSC3=C2C#N)cc1 (stereo unspecified)	·	·	·	1.8µM	7.1µM	?
CCNc1nc(-c2ccc(OC(F)F)cc2)c(C)s1	–	?	–	40µM	–	–
COc1ccc(NC(=S)N(CCCN2CCCC2)Cc2cccn2Cc2ccc(Cl)cc2)cc1Cl	28µM	79µM	–	28µM	?	–
Oc1ccc2ccccc2c1C=NNc1ccccn1	·	·	?	·	–	–
Cc1ccc2nc3c(cc(C(=O)NCC4CCCO4)c(=N)n3CCCOC(C)C)c(=O)n2c1 (stereo unspecified)	–	–	–	56µM	?	–
COc1ccccc1N1CCN(Cc2ccc(C(=O)O)cc2)CC1	–	–	–	–	–	–
COc1ccc(/C=C2/SC(=S)N(CCC(=O)O)C2=O)cc1	–	–	–	–	–	–
Cc1ccc(/C=N/n2c(C)nnc2C)o1	–	–	21.2µM	–	?	–
CC[C@@H](C)[C@H](NS(=O)(=O)c1cccc2ccccc12)C(=O)N[C@H](C=O)Cc1c[nH]c2ccccc12	·	?	·	–	·	·
CC(Sc1ccc2c(c1)OCCO2)C(=O)Nc1ccc(N2CCOCC2)cc1 (stereo unspecified)	–	–	?	50.1µM	–	–
Cc1cc(=O)n2[nH]c(Nc3cccc(Cl)c3)nc2n1	·	·	–	·	–	–
CS(=O)(=O)N(CC(=O)NCc1ccco1)Cc1ccc(Cl)cc1	–	28µM	?	?	–	–
SMILES	BAZ2B block	Sfp PPTase inh	PLK1 PBD block	G9a block	JMJD2A Tudor inh	HP1b chromo inh
CSc1nc(-c2ccc(Cl)cc2)c(C#N)c(=O)[nH]1	–	–	–	?	–	–
Fc1ccc(-c2csc(=Nc3cccc(C(F)(F)F)c3)n2Cc2ccc3c(c2)OCO3)cc1	?	·	·	?	–	–
CCOC(=O)N1CCc2c(sc3c2c(=O)n(CCc2ccccc2)c(=O)n3CC(=O)Nc2ccccc2C)C1	–	·	·	–	–	–
CC(=O)N1c2ccc3ccccc3c2C2C=CCC2C1c1ccc(Br)cc1 (stereo unspecified)	?	–	·	?	·	·
Cc1ccc(C(=O)N/C(=C\c2ccc(-c3ccccc3[N+](=O)[O-])o2)C(=O)NCCCN(C)C)cc1	?	–	?	50µM	?	–
CC1CCC/C(=N\Nc2ccc(Cl)c(C(=O)O)c2)C1 (stereo unspecified)	–	–	–	7.9µM	79µM	–
O=C(O)c1cccn2c(=O)c3ccccc3nc12	?	–	–	?	79µM	–
O=c1cc(-c2ccccc2)[nH]n1-c1nc2ccccc2s1	–	–	21µM	–	–	–
O=C(Nc1cccnc1)c1cccc(NC(=O)c2ccco2)c1	–	–	–	40µM	–	–
COc1ccc(-n2c(=S)[nH]c3cc(C(=O)N4CCN(c5ccccc5)CC4)ccc3c2=O)cc1	–	–	–	–	–	–
CCCC(=O)Nc1cccc(C(=O)Nc2ccccc2OCC)c1	–	–	·	–	·	·
O=C(NCCc1ccc(Cl)cc1)C1CCC(=O)N1C1CCCC1 (stereo unspecified)	–	–	–	45µM	–	–
COc1cc(C)cc(C(=O)O)c1C1=C(O)c2cccc(O)c2C(=O)C1=O	56.2µM	–	?	?	79.4µM	–
O=S(=O)(Cc1ccccc1)N=Nc1c(O)[nH]c2ccc(Br)cc12	–	–	?	3.5µM	22µM	?
O=C(Cc1cccs1)Nc1ccc(S(=O)(=O)N2CCCCC2)cc1	–	–	–	8.9µM	?	–
NS(=O)(=O)c1ccc(CCNC(=O)CN2CCN(c3ccc(F)cc3)CC2)cc1	–	–	–	–	–	–
CCc1c(C)c2cc3c(c(C)c2oc1=O)OCN(CCc1ccccc1F)C3	–	·	·	–	–	–
Cc1cc(C)nc(Nc2n[nH]c(COc3ccccc3)n2)n1	–	–	3.4µM	–	32µM	–
Cc1ccccc1NC(=O)c1c(C)[nH]c(=S)c(C#N)c1-c1ccco1	–	56µM	?	1.3µM	–	–
CCN(CCNC(=O)CC1Oc2ccccc2NC1=O)c1ccccc1 (stereo unspecified)	–	–	–	79µM	–	–
CCOc1ccc(/C=C/c2nc(C#N)c(NCc3ccc(OC)cc3)o2)cc1	–	·	·	–	–	–
CC(=O)OCC1OC(C#Cc2ccccc2)C=CC1OC(C)=O (stereo unspecified)	·	–	·	·	·	·
COc1ccc(NC(=O)C2CCCN2S(=O)(=O)c2cccs2)c([N+](=O)[O-])c1 (stereo unspecified)	–	·	–	–	?	–
CCCn1c(-c2ccc(F)cc2)nc2c(NCCCN3CCOCC3)nc(C)nc21	·	–	·	·	·	·
COC1=C(Br)C(=O)c2ncccc2C1=O	·	·	1.89µM	·	6.31µM	10µM
Cc1ccc(Cl)cc1NS(=O)(=O)c1cc2c(cc1F)NC(=O)CC2	·	·	·	·	–	·
Cc1ccc(Cl)cc1NC(=O)c1cc2c(=O)n3cccc(C)c3nc2n1C	–	·	·	–	–	–
O=C(COc1ccc(/C=N/NS(=O)(=O)c2ccccc2)cc1)Nc1cccc(Cl)c1	–	–	–	50.1µM	–	–
